Pf growth 96h: P. falciparum growth inhibition at 96 hour, primary screen for plastid delayed-death inhibitors; actives 6.9% (n = 320,000); Potency, µM (series often up to 28.7 µM), hits mostly inhibitors; AID 504834; P. falciparum luciferase reporter growth, 96 h
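Cell-based qHTS: luciferase-tagged P. falciparum in erythrocytes (2% hematocrit, 0.05% parasitemia final) incubated with compounds for 96 hours, 37 C, 5% CO2; luciferase detection reagent then added and luminescence measured.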
AMA1 RON2 block: AMA1-RON2 (P. falciparum) interaction inhibition. AlphaScreen AMA1-biotinylated RON2 peptide binding. Potency, µM (top dose mostly 58.2 µM), hits mostly inhibitors. actives 0.2% (n = 360,000). AID 720542; also: nearly all actives have a fitted effect of over 45% in size
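AMA1 (3D7) with his tag at 25 nM final met compounds first, then biotinylated RON2 peptide at 25 nM; detection used donor plus acceptor beads, 10 µg/mL apiece, read by AlphaScreen after 30 min at room temperature.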
Vaccinia Venus: vaccinia inhibition (Venus reporter) | Vaccinia virus Venus reporter expression, fluorescence | Potency, µM (series often up to 36.5 µM), hits mostly inhibitors | actives 0.46% (n = 330,000); calls by dose curve; tested in A549 cells; also: nearly all actives have a fitted effect of over 30% in size
VACV mCherry inh: vaccinia inhibition (mCherry reporter); Vaccinia virus mCherry reporter infection, fluorescence; Potency, µM (titrated, usually from 36.5 µM), hits mostly inhibitors; actives 0.63% (n = 310,000); calls by dose curve; tested in A549 cells; also: nearly all actives have a fitted effect of over 35% in size
Pf growth 48h: inhibits P. falciparum growth in the first generation, 48 h | P. falciparum luciferase growth in erythrocytes, 48 h | Potency, µM (titrated, usually from 28.7 µM), most hits filed as inhibitors | actives 5.9% (n = 310,000) | AID 504832
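A one-generation exposure of luciferase-tagged malaria parasites in RPMI 1640/Albumax erythrocyte culture, 37 C and 5% CO2. Inhibition is inferred from decreased luminescence after adding detection reagent.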
Each line names hits and unclear results; the compound was inactive in the other large screens. Only some compounds are listed: those with a hit (about 8.7% of all), similar ones and a draw of the others. Unless noted, calls follow the shape of the dose curve; as a rule, active = well fitted curve in the direction sought with a large enough effect; inconclusive = small, poorly fitted or top-dose-only effect, or another doubt; inactive = no such curve, though single readings can be large; an effect the other way counts as inactive or inconclusive.

C#CCOCCOCCOCCNc1nc(N2CCN(C(=O)CCCCCCCCCCNC(=O)[C@H](CCCN=C(N)N)n3cc(C[C@@H](C)CC)nn3)CC2)nc(N2CCN(C(=O)CCCCCCCCCCNC(=O)[C@@H]([C@H](C)CC)n3cc(CCCCCN)nn3)CC2)n1	Pf growth 96h 8.3µM, Pf growth 48h 3.3µM (no result: AMA1 RON2 block, Vaccinia Venus, VACV mCherry inh)
N#Cc1c(N2CCN(c3ccc(F)cc3)CC2)nc(N)c2c(N)nc3c(c12)CC(=O)N3C1CC1	Pf growth 96h 2.62µM, Pf growth 48h 0.928µM
Cc1ccc(S(=O)(=O)N2CCC(C(=O)Nc3ccc(S(=O)(=O)N4CCCC4)cc3)CC2)cc1C	Pf growth 96h inconclusive, Vaccinia Venus inconclusive, VACV mCherry inh inconclusive, Pf growth 48h 12µM
COc1ccc(CCNC(=O)COc2ccc3c(C)cc(=O)oc3c2)cc1OC	Pf growth 96h 2.94µM
Cc1ccc2ccc3cc(C(=O)N4CCN(c5ccccc5)CC4)nc3c2[nH]1	none (no result: Pf growth 96h, AMA1 RON2 block, Pf growth 48h)
COc1ccc(-c2nc(CCNC(=O)c3cc(OC)c(OC)c(OC)c3)cs2)cc1	none (no result: Pf growth 96h, AMA1 RON2 block, Pf growth 48h)
O=C(CSc1nc2ccsc2c(=O)n1Cc1ccccc1F)NCc1ccccc1	none (no result: Pf growth 96h, AMA1 RON2 block, Pf growth 48h)
COc1ccc(C(c2nnnn2C2CCCCC2)N2CCN(c3ccccc3)CC2)cc1 (stereo not drawn)	Pf growth 48h 10.4µM (no result: AMA1 RON2 block, Vaccinia Venus, VACV mCherry inh)
Cc1cc(N2CCN(C)CC2)ccc1NC(=O)c1c2c(nc3ccccc13)CCN(Cc1ccccc1)C2	Pf growth 96h inconclusive, Vaccinia Venus inconclusive, Pf growth 48h inconclusive
Cc1nn(C)c(C)c1S(=O)(=O)N(CC(=O)NCCc1ccccc1)c1ccc(C(C)C)cc1	none (no result: Pf growth 96h, AMA1 RON2 block, Pf growth 48h)
CCOC(=O)c1cc(NCc2cccs2)ccc1N1CCOCC1	Pf growth 96h 1.47µM, VACV mCherry inh inconclusive
CC(=O)Nc1ccc(SC[C@H](CC(C)C)N2CCN(CC(C)C)CCC2=O)cc1	Pf growth 96h inconclusive, Pf growth 48h inconclusive
CN1C[C@@H]2C(c3ccc(Cl)nc3)C3(c4cccnc4)CC2(C3)[C@H]1c1ccccc1 (stereo partly drawn)	Pf growth 96h 10µM, Pf growth 48h 10µM
O=C(Nc1ncc(Cc2cccc(Cl)c2)s1)c1ccc([N+](=O)[O-])cc1	Pf growth 96h 13.1µM, VACV mCherry inh inconclusive, Pf growth 48h inconclusive
O=C(Nc1cccc(Cl)c1)Nc1nnc(-c2ccncc2)s1	Pf growth 96h 5.2µM, Vaccinia Venus inconclusive, Pf growth 48h 12µM
CN(C)c1nc(N2CCN(c3ccc(F)cc3)CC2)c(C#N)c(=O)o1	Pf growth 48h inconclusive
O=S(=O)(c1ccc2c(c1)OCCO2)N1CCC(c2nc3ccc(Cl)cc3[nH]2)CC1	Pf growth 96h inconclusive, Vaccinia Venus inconclusive, VACV mCherry inh inconclusive, Pf growth 48h 11.7µM
NC(=O)CCCn1c(C(=O)c2ccc(Cl)cc2)c2ccc([N+](=O)[O-])cc2[n+]1[O-]	Pf growth 96h inconclusive, Vaccinia Venus inconclusive, VACV mCherry inh inconclusive, Pf growth 48h inconclusive
Cc1c(C(=O)N2CCOCC2)cc(C(C)(C)C)n1-c1ccccc1	Pf growth 96h 9.3µM, Pf growth 48h 9.3µM
NC(=O)CCCn1c(C(=O)c2cc(Cl)c(N)c(Cl)c2)c2ccc([N+](=O)[O-])cc2[n+]1[O-]	Pf growth 96h 9.3µM, Vaccinia Venus 11µM, VACV mCherry inh inconclusive, Pf growth 48h inconclusive
COc1cc2nc(SCC(=O)Nc3cccc(C)c3)n3nc(CCn4c(C)nc5ccccc54)nc3c2cc1OC	none (no result: Pf growth 96h, AMA1 RON2 block, Pf growth 48h)
Cn1c(CC(=O)Nc2ccccc2)nnc1SCC(=O)NC1=NCCS1	Pf growth 96h 2.6µM
O=C(NC1CCCC1)c1cccc2c1C(=O)c1ccc(/C=C/c3ccccc3)cc1S2(=O)=O	Pf growth 96h 1.9µM, Vaccinia Venus inconclusive, Pf growth 48h inconclusive
CCC1=C2CC[C@H]3C(=O)N(CC)C(=O)[C@H]3[C@H]2[C@@]2(Cc3ccccc3)C(=NCCOC)OC(=O)N2C1=O	none
CCNC(=S)Nc1sc2c(c1C#N)CCC(C)C2 (stereo not drawn)	Pf growth 96h 5.9µM, Pf growth 48h inconclusive
COc1cc(-c2nc(C(=O)NCC3CCCO3)cc3c2[nH]c2ccccc23)cc(OC)c1OC (stereo not drawn)	Pf growth 96h 6.57µM, Vaccinia Venus inconclusive, VACV mCherry inh inconclusive, Pf growth 48h inconclusive
COc1cccc2cc(C(=O)N(Cc3cccs3)Cc3cccs3)c(=O)oc12	none (no result: Pf growth 96h, AMA1 RON2 block, Pf growth 48h)
CCOCCCn1c(SCC(=O)NCc2ccccc2)nc2c(sc3ccccc32)c1=O	none (no result: Pf growth 96h, AMA1 RON2 block, Pf growth 48h)
COC(=O)CN=C1OC(=O)N2C(=O)C3=C4[C@@H](C[C@H]5C(=O)N(c6ccccc6)C(=O)[C@H]5[C@H]4[C@@]12Cc1ccccc1)[C@H]1C(=O)N(c2ccccc2)C(=O)[C@H]1[C@H]3C	Pf growth 96h inconclusive, Pf growth 48h 12µM
COc1ccc(CCNC(=O)C(C)n2nc(C)n3c(cc4occc43)c2=O)cc1OC (stereo not drawn)	Pf growth 96h 13.1µM (no result: Vaccinia Venus, VACV mCherry inh)
CCOC(=O)c1cc(C)n(CCCN2CCOCC2)c1C	none
COc1ccc(N2CCN(c3ncnc4c3[nH]c3ccccc34)CC2)cc1	Pf growth 96h inconclusive, Vaccinia Venus inconclusive, Pf growth 48h inconclusive (no result: VACV mCherry inh)

Screening results from PubChem.
